# Only a sample is shown.
# aSyn 5UTR act: Activators via SNCA 5'UTR binding, MLPCN; alpha-synuclein 5'UTR reporter, activators screen; hit rate 7.1% among 300,000; activity score, % (tested at 7.5 µM), hits read low; in the data active means activity score below about -60%
# Numbers without * were called inactive.
SMILES,aSyn 5UTR act
CC(C)(C)c1csc(NC(=O)c2cccs2)n1,-84*
CCOC(=O)c1ccc(-c2c(-c3cc(OC)c(OC)c(OC)c3)noc2C)cc1F,58
CN(C)c1ccc(/C=C/c2nc3ccccc3c(=O)[nH]2)cc1,87
Cc1ccccc1SCCNC(=O)CCc1ccccc1,-64*
Cc1ccc(O)c(N=Cc2sc3ccccc3c2Cl)c1,-90*
CC(C)(C)OC(=O)N/N=C/c1c[nH]c2ccccc12,-140*
COc1ccc(-c2c3c(nc4sc(C(=O)Nc5ccccc5)c(N)c24)CCC3)cc1,-128*
Cc1cccc2sc(NC(=O)C3CCCO3)nc12 (configuration not stated),-126*
CCCC(=O)Nc1ccc2nc(SCC(=O)Nc3ccc(N4CCOCC4)c(Cl)c3)sc2c1,-150*
O=Cc1cc2ccccc2nc1SCc1ccc(Cl)cc1,95
COc1cccc(NC(=O)c2cnsn2)c1,-97*
CN(C)S(=O)(=O)Oc1ccc(C(=O)Nc2cccc(Cl)c2)cc1,-244*
O=C(/C(=C(\O)c1ccccc1)c1nc2ccccc2[nH]1)c1ccccc1,-108*
c1ccc(NC2=Nc3ccccc3CS2)cc1,-201*
CN(c1ccccc1)S(=O)(=O)c1cc(C(=O)OCC(N)=O)ccc1Cl,-85*
O=C(NC(=S)Nc1ccc2c(c1)OCCO2)c1cccc(Br)c1,-302*
Clc1ccc(-c2nc3ccccn3c2CN2CCCCC2)cc1,-101*
COc1ccc(NC(C)C(=O)N/N=C/c2ccccc2OCc2ccc(Br)cc2)cc1 (configuration not stated),-77*
COc1cc(SC)ccc1C(=O)Nc1ccc2c(c1)OCO2,-69*
CCCc1cc(C(=O)Nc2ccccc2C(=O)OC)no1,-71*
COc1ccc(Cl)cc1-c1nc(-c2ccc(Br)o2)no1,-123*
CC(C)NC(=O)c1ccc2c3n(nc2c1)-c1ccc(Cl)cc1CO3,-176*
O=c1[nH]n(Cc2ccccc2)c(=O)c2ccccc12,-68*
Fc1ccc(CSc2nnc(-c3cccnc3)o2)cc1,-65*
CCOC(=O)c1ccc(NC(=O)c2ccccc2)cc1,-252*
SMILES,aSyn 5UTR act
COc1cccc2cc(-c3nc4ccccc4o3)c(=O)oc12,-169*
N#C/C(=C/c1cccs1)c1nc2ccccc2[nH]1,-201*
O=C(C[n+]1ccc2ccccc2c1)c1ccc(NC(=O)c2ccccc2)cc1,-87*
Cc1cccc2cc(C#N)c(SCC(=O)N3CC(=O)Nc4ccccc43)nc12,110
O=c1c2ccccc2oc2cc(NCCCN3CCOCC3)ccc12,-127*
CC(=O)Nc1sc(N/N=C\c2cccc(Cl)c2)nc1-c1cccs1,-82*
O=C(CCS(=O)(=O)c1ccccc1)Nc1cccc(-c2nc3ccccc3s2)c1,-135*
Cc1cccc(NC(=O)c2cc(-c3ccc(C)c(C)c3O)n[nH]2)c1,-211*
COc1ccc(O)c(C(=O)C2c3ccccc3C(=O)N2c2ccc(C)cc2)c1 (configuration not stated),-116*
Cc1cccc(Nc2nc(N)nc(CSc3nccn3C)n2)c1,-99*
N#C/C(C(=O)c1ccccc1)=C1/CCCCCN1,-113*
N/C(=N\OC(=O)c1ccc(F)cc1)c1ccccc1,-298*
C/C(=N\NC(=O)c1c(Cl)cnn1C)c1ccc(NC(=O)c2ccc(Br)o2)cc1,-116*
CCOC(=O)c1c(C)c(C(=O)Nc2ccc(N(C)C)cc2)c(C)n1CC,-82*
O=C(COC(=O)c1ccc(Cl)nc1)c1ccc2c(c1)OCCO2,-71*
c1ccc(-c2nnc(SCCC3OCCCO3)o2)cc1,-111*
CCn1c2ccccc2c2cc(NC(=O)c3cc(OC)cc(OC)c3)ccc21,101
COCc1nn2c(N)c(-c3ccccc3)cnc2c1-c1ccccc1,-106*
CC(C)c1ccc(NC(=O)NN2CCOCC2)cc1,-98*
Clc1ccc(/C=N\Nc2ccccc2)cc1,-67*
CCCSc1nsc(NC(=O)Nc2ccc(F)cc2F)n1,-129*
O=C(Nc1ccc(Cl)cc1)c1ccc(-c2ccccn2)s1,-170*
COc1ccc(Cn2c(-c3ccc(Br)cc3)c[n+]3ccccc23)cc1,-143*
O=C1C=C(N2CCOCC2)c2ccccc2C1=O,114
Cc1ccc(-c2nc(-c3ccccn3)no2)cc1Cl,104
SMILES,aSyn 5UTR act
CC(=O)c1cccc(OCc2cc(C(=O)N3C[C@@H](C)O[C@@H](C)C3)no2)c1,-75*
Cc1ccc(S(=O)(=O)Cc2ccc(C(=O)N3CCN(c4cccc(C)c4C)CC3)o2)cc1,88
Cc1ccc(-c2csc(-c3ccncc3)n2)cc1,-213*
O=C(Nc1cccc(Cl)c1Cl)c1ccc(-c2ccccc2)cc1,-159*
COc1ccc(CCNC(=O)c2nonc2N)cc1,-85*
COc1cccc(-c2noc(-c3ccc(Cl)nc3)n2)c1,-182*
CC(C)C(=O)Nc1ccc(C(=O)c2ccccc2)cc1,-88*
Cc1cc(CNC(=O)Nc2ccc3c(c2)OCO3)nn1C,-80*
CC(Sc1nnc(-c2cccnc2)n1-c1ccccc1)C(=O)NCc1ccc2c(c1)OCO2 (configuration not stated),-71*
Cc1ccc(/C=N/N2CCN(Cc3ccccc3)CC2)s1,-83*
Cc1ccc(CC(=O)Nc2ccc(Cl)cn2)cc1,-101*
COc1ccc(Nc2nc(-c3ccc(OC)cc3)cs2)cc1,-106*
O=C(O)c1cnn(-c2nc(-c3ccc(Br)cc3)cs2)c1C(F)(F)F,-96*
O=C(NC(C(=O)c1ccccc1)N1CCCCC1)c1ccccc1 (configuration not stated),-87*
CC1CCc2c(C(=O)NCc3ccccn3)csc2C1 (configuration not stated),-84*
C=C(C)CNC(=O)c1ccc2nc(Cc3ccc(OC)cc3)oc2c1,-178*
CC(C)c1ccc(NC(=O)c2ccc3snnc3c2)cc1,-117*
CC(=O)CSc1nc2ccccc2o1,-75*
COc1ccc(-c2csc(NC(=O)CSc3nc(SC)ns3)n2)cc1,-102*
Cc1ccc(NC(=O)Nc2cnccn2)cc1Cl,-74*
Cc1cccc2sc(N(CCCN(C)C)C(=O)c3ccc4ncsc4c3)nc12,-92*
Nc1cc(-c2ccc(Cl)cc2)nn1-c1ccccc1,-138*
CSc1nc(N)nc(SCC(=O)c2ccccc2)c1C#N,-76*
CCOC(=O)CSc1nc2ccc(N3CCOCC3)cc2c(=O)n1Cc1ccc2c(c1)OCO2,-82*
c1ccc2nc3c(nc2c1)[nH]c1ccccc13,-171*
SMILES,aSyn 5UTR act
CCCCOc1ccc(CSc2nncn2N)cc1,-86*
O=C(Cc1ccc2c(c1)CCCC2)Nc1ccc2ccccc2c1,-161*
c1csc(-c2nc3ccccc3s2)c1,-148*
Cc1c(/C=C/C(=O)c2ccc(C(C)C)cc2)cnn1C,-92*
Cc1noc(/C=C/Nc2ccc(F)cc2F)c1[N+](=O)[O-],-175*
C/C(=N\Nc1nc(-c2ccccc2O)nc2ccccc12)c1ccccc1,-91*
CCOC(=O)C1CCN(C(=O)c2c(C)oc3c2C(=O)c2ccccc2C3=O)CC1,72
O=C(CCNC(=O)c1ccccc1Cl)Nc1nc2ccccc2s1,-83*
COn1c(-c2ccccc2)nc2ccc(Cl)cc21,-138*
COC(=O)c1ccc(C2N=C(c3cccs3)CC(c3ccccc3O)N2)cc1 (configuration not stated),-98*
